The structures appear in SMILES notation. Where “and” joins values, the source holds several entries; their conditions need not be identical. Equal entries are not always repeated. Results filed as inconclusive are left out. Some compounds were tested as several samples or in several runs, with calls that do not always agree. Calls of active or inactive are those of the source. Unless noted, the call rests on the fitted dose curve; in most records, active means well fitted curve in the direction sought with a large enough effect; inconclusive means small, poorly fitted or top-dose-only effect, or another doubt; inactive means no such curve, though single readings can be large; an effect the other way counts as inactive or inconclusive.

Test [1] is described as follows: qHTS Assay for Identification of Small Molecule Antagonists for NFkB Signaling Pathway. (AID 624479; calls by dose curve;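 further: pathway stimulated with TNF alpha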; further: potency means the concentration at half of the fitted maximal effect).
Test [2] can be described thus: Cell Proliferation Assay against the TMD8 Cell Line (AID 651645).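 Further: cells exposed to compound for 48 h before reading.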 To be noted: TMD8 DLBCL cell line proliferation/viability; at 46.1 µM (top of the series) unless noted. The gist of the method:
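Seed log-phase TMD8 cells in RPMI containing 5% FBS, add compounds at once, incubate 48 hours at 37C. Equilibrate to room temperature, add CellTiter-Glo, read luminescence after 15 minutes and express relative to DMSO and bortezomib controls.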

Test [3] in a line: Cell Proliferation Assay against the HBL1 Cell Line (AID 651646).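 Further: cells exposed to compound for 48 h before reading.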 The conditions noted are these: HBL1 DLBCL cells; at 46.1 µM (top of the series) unless noted. Put shortly:
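HBL1 ABC DLBCL cells, 500/well in RPMI with 5% FBS, treated for 48 h at 37C. Viability read by CellTiter-Glo luminescence, normalized to DMSO as 100% and 9.2 uM bortezomib as 0%.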

Test [4] in a line: Cell Proliferation Assay against the TMD8 Cell Line (Caspase readout at 16 hrs) (AID 651712). Further: potency means the concentration at half of the fitted maximal effect. Put shortly:
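TMD8 cells in RPMI with 5% FBS were treated with compound for 16 h at 37 C, then caspase 3/7 activation was read by Caspase-Glo luminescence. Percent activity was scaled to DMSO (0%) and 9.2 uM bortezomib final (100%).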

A short description of test [5]: Cell Proliferation Assay against the TMD8 Cell Line (Caspase readout at 8 hrs) (AID 651713). Further: potency means the concentration at half of the fitted maximal effect. Put shortly:
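TMD8 cells (500/well) in phenol red-free RPMI with 5% FBS were treated with compounds for 8 h at 37C, 5% CO2. Caspase-Glo 3/7 luminescence was read after 15 min at room temperature and normalised to DMSO (0%) and 9.2 uM bortezomib (100%).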

A short description of test [6]: qHTS assay for small molecule agonists of the antioxidant response element (ARE) signaling pathway (AID 651741; active means well fitted activation curve with a large enough effect in the signal ratio; the % refers to the signal ratio; further: potency means the concentration at half of the fitted maximal effect; on activation: % of control where 0% means no effect). The gist of the method:
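HepG2 ARE-bla cells plated at 2,000 cells/well and incubated 5 h at 37 C/5% CO2 received 23 nL compound in DMSO. After 16 h at 37 C, LiveBLAzer B/G FRET substrate was applied for 2 h at room temperature and fluorescence read.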

Test [7] in a line: qHTS assay for small molecule activators of the p53 signaling pathway (AID 651743; active means well fitted activation curve with a large enough effect in the signal ratio, not every such curve was filed as active; the % refers to the signal ratio; further: % of control where 0% means no effect). The conditions noted are these: HCT-116 p53RE-bla, beta-lactamase FRET ratio, 16 h; stronger effect = higher value. Put shortly:
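HCT-116 p53RE-bla, 4,000 cells/well; 5 h settle; cpd/DMSO 16 h, 37 C; LiveBLAzer B/G 2 h RT; fluorescence intensity.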

The nature of test [8]: qHTS assay for small molecule activators of the nuclear factor-kappa B (NF-kB) signaling pathway (AID 651749; active means well fitted activation curve with a large enough effect in the signal ratio; the % refers to the signal ratio; further: % of control where 0% means no effect). To be noted: NF-kB-bla ME-180 cells, beta-lactamase FRET ratio, 16 h; stronger effect = higher value. The gist of the method: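 Incubation lasted 16 hr at 37C in 5% CO2 after 23 nL compound addition to ME-180 NF-kB-bla cells. Activation appears as beta-lactamase-mediated FRET loss.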

A short description of test [9]: qHTS assay for small molecule disruptors of the mitochondrial membrane potential - 1 hr assay (AID 651754; calls by dose curve; further: potency means the concentration at half of the fitted maximal effect; nearly all actives have a fitted effect of over 35% in size). The gist of the method:
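HepG2 cells, attached overnight at 37C, were exposed to compound or DMSO vehicle for 1 hr at 37C, 5% CO2, then stained with Mito-MPS dye for 30 min. Red aggregate versus green monomer fluorescence reports membrane potential.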

A short description of test [10]: qHTS assay for small molecule disruptors of the mitochondrial membrane potential - 5 hr assay (AID 651755; calls by dose curve; further: nearly all actives have a fitted effect of over 40% in size; further: potency means the concentration at half of the fitted maximal effect). Put shortly: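 HepG2 cells (2,000/well), attached overnight, exposed to compound 5 hr at 37C, then Mito-MPS dye 30 min. Fluorescence read for monomers (490/535 nm) and aggregates (540/590 nm).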

Consider `O=C(O)CCC1CCC(c2cc(F)ccc2F)(S(=O)(=O)c2ccc(Cl)cc2)CC1` (centres undefined), for which the Potency entry in [1], in test [4] and in test [5] was “inactive” each time. For the same compound, the viability (% of control) in [2] turned out to be 98.2%. The viability, percent of control in [3] came out at 95.2%.

With `COc1cc2ncnc(-n3nc(-c4ccccn4)nc3N)c2cc1OC`, the Potency in test [1] was 1.88 µM (active); in [4] it was 16.6 µM (active); in [5], 20.9 µM (active). Moreover, the viability (% of control) in test [2] is 1.94%. In addition, the viability, percent of control in test [3] was 17.1%.

Consider `Clc1ccc(-c2nc3sccn3c2C=NOCc2ccc(Cl)c(Cl)c2)cc1`, for which the Potency result in test [1], in [4] and in test [5] was “inactive” each time. For the same compound, the viability (% of control) in test [2] was 74.9%. In addition, the viability, percent of control in [3] was found to be 4.32%.

For `COc1ccc(C2CC(c3ccccc3)=NN2c2ccc(S(N)(=O)=O)cc2)cc1` (centres undefined), the Potency result in test [1] was “inactive”. In addition, in test [2], the viability (% of control) was found to be 13.6%. Besides, the viability, percent of control in test [3] came to 5.45%.

For the compound `COc1ncc(-c2ccc3nccc(-c4ccnnc4)c3c2)cc1NS(=O)(=O)c1ccc(F)cc1F`, the Potency in [1] is 11.9 µM (active). Moreover, in test [2], the viability (% of control) was 1.53%. The viability, percent of control in test [3] amounted to 4.41%. The Potency entry in test [4] is “inactive”.

As for `CC(=O)c1ccc(S(=O)(=O)NC(=O)NC2CCCCC2)cc1`, the Potency result in test [6] is “inactive”. Also, the activation in test [7] was -2.83% (inactive) and -1.75% (inactive); in test [8] it was -0.811% (inactive) and -1.71% (inactive).

Take `CS(=O)c1ccc(-c2nc(-c3ccc(F)cc3)c(-c3ccncc3)[nH]2)cc1` (centres undefined): the Potency entry in test [1], in [4] and in [5] was “inactive” each time.

In the case of `CN1CCN(CCOc2cc(OC3CCOCC3)c3c(Nc4c(Cl)ccc5c4OCO5)ncnc3c2)CC1`, the viability (% of control) in [2] came out at 17.4%. Also, in test [3], the viability, percent of control turned out to be 19.4%.

Take `O=c1c(O)c(-c2ccc(O)cc2)oc2cc(O)cc(O)c12`: the Potency is 21.7 µM (active) in test [6], 5.31 µM (active) in test [9] and 8.41 µM (active) in test [10]. For the same compound, the activation in test [7] was 2.31% (inactive) and 6.56% (inactive); in test [8], -2.22% (inactive) and -4.27% (inactive).

On to `CN(C)CCC(c1ccccc1)c1ccccn1` (centres undefined), for which the Potency in test [6] is 37.6 µM (active). Moreover, the activation in test [7] was 1.39% (inactive); in [8], -0.458% (inactive).

For the compound `O=c1cc(-c2ccc(O)cc2)oc2cc(O)cc(O)c12`, the Potency in [6] was 24.3 µM (active) and 33.5 µM (active); in test [9], 2.98 µM (active); in [10], 5.96 µM (active).

Regarding `COc1cc2ncnc(Nc3ccc(F)c(Cl)c3)c2cc1OCCCN1CCOCC1`, in [2], the viability (% of control) worked out at 50.3%. Further, in test [3], the viability, percent of control came out at 40.3%.

For `O=C(O)c1cc(-c2ccccc2)nc2ccccc12`, the activation was -1.06% (inactive) in [7] and -3.75% (inactive) in test [8].

On to `CC(=O)N(C)C1(c2ccccc2)CCN(CCC[C@]2(c3ccc(Cl)c(Cl)c3)CCCN(C(=O)c3ccccc3)C2)CC1`, for which the viability (% of control) in test [2] came to 1.74%. For the same compound, the viability, percent of control in test [3] was determined as 1.69%. In addition, the Potency in test [4] is 11.8 µM (active).

For the compound `COc1cc(Nc2ncc(F)c(Nc3ccc4c(n3)NC(=O)C(C)(C)O4)n2)cc(OC)c1OC`, the viability (% of control) in [2] came out at 17.5%. The viability, percent of control in test [3] came out at 56.6%. Moreover, the Potency result in test [4] and in [5] was “inactive” throughout.

In the case of `CO[C@H]1C[C@@H]2CC[C@@H](C)[C@@](O)(O2)C(=O)C(=O)N2CCCC[C@@H]2C(=O)O[C@H]([C@H](C)C[C@@H]2CC[C@H](OCCO)[C@H](OC)C2)CC(=O)[C@H](C)C=C(C)[C@@H](O)[C@@H](OC)C(=O)[C@H](C)C[C@H](C)C=CC=CC=C1C`, the viability (% of control) in [2] is -0.307%. In addition, in test [3], the viability, percent of control is 9.54%. For the same compound, the Potency result in test [4] was “inactive”.

As to `CC(=O)O[C@]1(C(C)=O)CC[C@H]2[C@@H]3C=C(Cl)C4=CC(=O)[C@@H]5C[C@@H]5[C@]4(C)[C@H]3CC[C@@]21C`, the Potency in [6] is 54.5 µM (active) and 42.2 µM (active). For the same compound, the activation in [8] was -2.59% (inactive) and -0.559% (inactive).

Regarding `O=C(Nc1cc(Cl)cc2c1[nH]c1cnccc12)c1cccnc1`, the Potency in test [1] was 18.8 µM (active). The viability (% of control) in test [2] came out at 1.73%. Further, the viability, percent of control in test [3] was 32.9%. Further, the Potency result in test [5] is “inactive”.

For `O=c1cc(-c2ccccc2)oc2cc(O)cc(O)c12`, in test [6], the Potency was 10.9 µM (active). Further, the activation is 22.8% (inactive) in [7] and -2.47% (inactive) in [8].

For the compound `O=c1cc(CN2CCOCC2)occ1OCCCCCSc1ccnc2cc(C(F)(F)F)ccc12`, the viability (% of control) in [2] was found to be 6.87%. In addition, the viability, percent of control in [3] was 20.4%.

As for `CO[C@H]1C=CC=C(C)C(=O)NC2=CC(=O)C(NCCN(C)C)=C(C[C@@H](C)C[C@H](OC)[C@@H](O)[C@@H](C)C=C(C)[C@@H]1OC(N)=O)C2=O`, the viability (% of control) in test [2] worked out at 3.74%. The viability, percent of control in test [3] came out at 4.29%.

`NC(CO)(CO)CCc1ccc(Sc2cccc(OCc3ccccc3)c2)cc1Cl`: the viability (% of control) in test [2] worked out at 0.474%. Besides, the viability, percent of control in test [3] was 1.28%. In addition, in test [4], the Potency entry is “inactive”.

On to `O=c1[nH]cnc2c1ncn2[C@H]1CC[C@@H](CO)O1`, for which the Potency entry in test [6] and in [10] was “inactive” each time.

In the case of `CCOc1ccc(Nc2nc(-c3c(C)nc4ccccn34)cs2)cc1`, in test [2], the viability (% of control) was determined as 5.58%. Moreover, the viability, percent of control in test [3] was 14.7%. Moreover, in test [4], the Potency is 0.105 µM (active).

As to `CCn1cc(C(=O)O)c(=O)c2ccc(C)nc21`, in [6], the Potency entry is “inactive”. Also, the activation in test [8] is -0.653% (inactive) and -1.68% (inactive).

As to `CC(=O)N[C@@H](CS)C(=O)O`, in test [6], the Potency result was “inactive”. Besides, the activation in [7] is 0.943% (inactive).

For `CO[C@@H](C(=O)N1Cc2[nH]nc(NC(=O)c3ccc(N4CCN(C)CC4)cc3)c2C1)c1ccccc1`, the viability (% of control) in test [2] amounted to 3.09%.

For `O=C1NC(=O)C(c2ccccc2)(c2ccccc2)N1`, in test [6], the Potency is 34.4 µM (active) and inactive.

On to `O=c1c(-c2ccc(O)cc2)coc2cc(O)ccc12`, for which the Potency in test [6] was 27.3 µM (active) and 42.2 µM (active); in test [9], 18.8 µM (active); in test [10], 21.1 µM (active). Further, the activation in test [7] is -1.55% (inactive) and 1.43% (inactive); in [8] it was -0.613% (inactive) and -0.223% (inactive).

On to `CC1=C(/C=C/C(C)=C/C=C/C(C)=C/C(=O)Nc2ccc(O)cc2)C(C)(C)CCC1`, for which the values for the Potency in test [1], in test [9] and in test [10] were 21.1 µM (active), 15 µM (active) and 18.8 µM (active), respectively. In [2], the viability (% of control) turned out to be 7.34%. Also, in test [3], the viability, percent of control was determined as 0.102%.

As to `O=C(O)c1cc(O)c2c(c1)C(=O)c1cccc(O)c1C2=O`, the activation in [8] is 1% (inactive). The Potency in test [9] is 8.41 µM (active); in test [10], 5.31 µM (active).

On to `CC(C)OC(=O)C(C)(C)Oc1ccc(C(=O)c2ccc(Cl)cc2)cc1`, for which, in test [8], the activation was -1.6% (inactive).

Take `O=C(O)Cc1cccc2ccccc12`: in [6], the Potency result is “inactive”. Also, the activation in [7] is -2.96% (inactive) and -4.77% (inactive); in test [8], -0.417% (inactive) and -0.959% (inactive).

As to `CCCNC(=O)NS(=O)(=O)c1ccc(Cl)cc1`, the Potency entry in test [6] was “inactive”. The activation in test [7] is -1.07% (inactive) and -0.555% (inactive); in [8], -1.46% (inactive) and -0.938% (inactive).

`CCCCC1C(=O)N(c2ccccc2)N(c2ccccc2)C1=O`: the Potency result in test [6] was “inactive”. Further, the activation in test [8] is -1.5% (inactive) and -1.29% (inactive).
